SMILES strings stand for the structures. Where “and” joins values, the source holds several entries; their conditions need not be identical. Equal entries are not always repeated. Unmarked numbers belong to inactive results.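 How the source made its calls: active = AUC reduced over 20% with Padj below 0.05 in at least 2 of 3 replicates; inactive = otherwise.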

The first assay concerns Bacteroides caccae. As to the kind of experiment: growth AUC relative to DMSO control (median of replicates) (fraction); higher = more growth (less inhibition), active = hit call of the paper. The following applies: 20 µM; 24 h. An outline of the steps:
(§1)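 Area under the growth curve was normalised to the plate median of solvent-only wells, except on the industrial chemical plate, where row and column medians were used. Curves came from gut bacterial monocultures grown anaerobically at 37 °C in mGAM with 20 µM compound (1% DMSO), starting at OD600 0.05 and read at OD600 every hour for 24 h. The minimum OD of each curve was set to 0, and values are medians of three biological replicates grown on separate days.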
As for `Nc1cc(Cl)cc(C(=O)O)c1Cl`, the “growth AUC” value is 0.975.

As for `CCOP(=S)(OCC)Oc1cnccn1`, the “growth AUC” value was 0.985.

`O=C(O)C(F)(F)C(F)(F)C(F)(F)C(F)(F)C(F)(F)C(F)(F)C(F)(F)C(F)(F)F`: the “growth AUC” value was 1.

Take `CCOP(=S)(OCC)SCSCC`: the “growth AUC” value was 0.955.

Consider `CCOCn1c(-c2ccc(Cl)cc2)c(C#N)c(Br)c1C(F)(F)F`, for which the “growth AUC” value was 0.902.

Take `CCS(=O)(=O)c1cccnc1S(=O)(=O)NC(=O)Nc1nc(OC)cc(OC)n1`: the “growth AUC” value was 1.01.

For `CCNc1nc(NC(C)C)nc(SC)n1`, the “growth AUC” value is 0.959.

On to `CN1COCN(Cc2cnc(Cl)s2)/C1=N/[N+](=O)[O-]`, for which the “growth AUC” value was 1.

Take `COP(=S)(NC(C)C)Oc1ccccc1C(=O)OC(C)C` (stereo not drawn): the “growth AUC” value was 0.991.

For the compound `COC(=O)C(C)(Cl)Cl`, the “growth AUC” value was 0.984.

Regarding `CCCCOCN(C(=O)CCl)c1c(CC)cccc1CC`, the “growth AUC” value was 0.909.

Turning to `CC1(C)C(C=C(Cl)Cl)C1C(=O)OC(C#N)c1ccc(F)c(Oc2ccccc2)c1` (mixture of isomers), the “growth AUC” value is 1.

Turning to `CCOC(=O)CC(SP(=O)(OC)OC)C(=O)OCC` (stereo not drawn), the “growth AUC” value is 0.989.

`CCNc1nc(Cl)nc(NC(C)C)n1`: the “growth AUC” value is 0.956.

Regarding `Cc1cccc(C)c1N`, the “growth AUC” value is 1.04.

With `CN(C)C(=O)Nc1ccc(Cl)cc1`, the “growth AUC” value is 1.02.

As for `CCCCNC(=O)n1c(NC(=O)OC)nc2ccccc21`, the “growth AUC” value is 0.999.

`N#Cc1cc(I)c(O)c(I)c1`: the “growth AUC” value is 0.802.

As to `CCOP(=S)(OCC)Oc1cc(Cl)c(Br)cc1Cl`, the “growth AUC” value is 0.936.

`Cc1cnc(C2=NC(C)(C(C)C)C(=O)N2)c(C(=O)O)c1` (stereo not drawn): the “growth AUC” value is 0.987.

In the case of `CC1(C)CCC(Cc2ccc(Cl)cc2)C1(O)Cn1cncn1` (stereo not drawn), the “growth AUC” value was 0.874.

For the compound `CCCN(CCC)c1c([N+](=O)[O-])cc(S(C)(=O)=O)cc1[N+](=O)[O-]`, the “growth AUC” value is 0.942.

For `Cc1occc1C(=O)Nc1ccccc1`, the “growth AUC” value is 1.

As to `CCCOCC(=Nc1ccc(Cl)cc1C(F)(F)F)n1ccnc1`, the “growth AUC” value was 0.955.

As to `Nc1cc(Cl)cc(Cl)c1`, the “growth AUC” value is 0.895.

`O=C(O)COc1cc(Cl)c(Cl)cc1Cl`: the “growth AUC” value is 1.02.

On to `Cc1cc(Cl)ccc1N=CN(C)C`, for which the “growth AUC” value was 1.01.

In the case of `CNC(=O)Oc1cc(C)cc(C(C)C)c1`, the “growth AUC” value is 0.969.

`CCOc1cc(Oc2ccc(C(F)(F)F)cc2Cl)ccc1[N+](=O)[O-]`: the “growth AUC” value was 0.966.

Turning to `O=[N+]([O-])c1c(Cl)c(Cl)c(Cl)c(Cl)c1Cl`, the “growth AUC” value is 0.777.

Take `CC(Cc1ccc(C(C)(C)C)cc1)CN1CCCCC1` (stereo not drawn): the “growth AUC” value was 0.963.

`CNC(=O)c1cc(C#N)cc(C)c1NC(=O)c1cc(Br)nn1-c1ncccc1Cl`: the “growth AUC” value was 1.04.

`O=P(Oc1ccccc1)(Oc1ccccc1)Oc1ccccc1`: the “growth AUC” value was 0.898.

As to `CC(=NC#N)N(C)Cc1ccc(Cl)nc1`, the “growth AUC” value was 0.979 and 0.959.

As to `CO/N=C(/C1=NOCCO1)c1ccccc1Oc1ncnc(Oc2ccccc2Cl)c1F`, the “growth AUC” value is 0.987.

As for `Cc1ccn2nc(S(=O)(=O)Nc3c(F)cccc3F)nc2n1`, the “growth AUC” value is 0.968.

With `N#Cc1c(Cl)c(Cl)c(Cl)c(C#N)c1Cl`, the “growth AUC” value was 0.984.

For the compound `C=CCC1=C(C)C(OC(=O)[C@@H]2[C@@H](C=C(C)C)C2(C)C)CC1=O` (stereo partly drawn), the “growth AUC” value is 0.983.

For the compound `O=C(O)CNCP(=O)(O)O`, the “growth AUC” value is 1.06.

The test system of another assay is Bacteroides clarus. The description is as above. As to conditions: 20 µM; 24 h. An outline of the steps:
as §1
In the case of `Nc1cc(Cl)cc(C(=O)O)c1Cl`, the “growth AUC” value is 1.02.

With `CCOP(=S)(OCC)Oc1cnccn1`, the “growth AUC” value was 0.963.

In the case of `O=C(O)C(F)(F)C(F)(F)C(F)(F)C(F)(F)C(F)(F)C(F)(F)C(F)(F)C(F)(F)F`, the “growth AUC” value is 1.02.

On to `CCOP(=S)(OCC)SCSCC`, for which the “growth AUC” value was 0.991.

Turning to `CCOCn1c(-c2ccc(Cl)cc2)c(C#N)c(Br)c1C(F)(F)F`, the “growth AUC” value is 0.956.

Regarding `CCS(=O)(=O)c1cccnc1S(=O)(=O)NC(=O)Nc1nc(OC)cc(OC)n1`, the “growth AUC” value is 0.983.

`CCNc1nc(NC(C)C)nc(SC)n1`: the “growth AUC” value is 0.997.

Consider `CN1COCN(Cc2cnc(Cl)s2)/C1=N/[N+](=O)[O-]`, for which the “growth AUC” value was 0.976.

For `COP(=S)(NC(C)C)Oc1ccccc1C(=O)OC(C)C` (stereo not drawn), the “growth AUC” value was 0.93.

Take `COC(=O)C(C)(Cl)Cl`: the “growth AUC” value is 1.01.

`CCCCOCN(C(=O)CCl)c1c(CC)cccc1CC`: the “growth AUC” value is 0.955.

As for `CC1(C)C(C=C(Cl)Cl)C1C(=O)OC(C#N)c1ccc(F)c(Oc2ccccc2)c1` (mixture of isomers), the “growth AUC” value is 1.01.

As for `CCOC(=O)CC(SP(=O)(OC)OC)C(=O)OCC` (stereo not drawn), the “growth AUC” value is 0.992.

`CCNc1nc(Cl)nc(NC(C)C)n1`: the “growth AUC” value was 1.01.

As for `Cc1cccc(C)c1N`, the “growth AUC” value is 0.973.

Consider `CN(C)C(=O)Nc1ccc(Cl)cc1`, for which the “growth AUC” value is 0.971.

Consider `CCCCNC(=O)n1c(NC(=O)OC)nc2ccccc21`, for which the “growth AUC” value was 0.979.

Take `N#Cc1cc(I)c(O)c(I)c1`: the “growth AUC” value is 0.76 (active).

For the compound `CCOP(=S)(OCC)Oc1cc(Cl)c(Br)cc1Cl`, the “growth AUC” value is 0.94.

For the compound `Cc1cnc(C2=NC(C)(C(C)C)C(=O)N2)c(C(=O)O)c1` (stereo not drawn), the “growth AUC” value is 0.993.

In the case of `CC1(C)CCC(Cc2ccc(Cl)cc2)C1(O)Cn1cncn1` (stereo not drawn), the “growth AUC” value is 0.925.

In the case of `CCCN(CCC)c1c([N+](=O)[O-])cc(S(C)(=O)=O)cc1[N+](=O)[O-]`, the “growth AUC” value was 0.963.

With `Cc1occc1C(=O)Nc1ccccc1`, the “growth AUC” value was 0.958.

With `CCCOCC(=Nc1ccc(Cl)cc1C(F)(F)F)n1ccnc1`, the “growth AUC” value is 0.919.

On to `Nc1cc(Cl)cc(Cl)c1`, for which the “growth AUC” value is 1.04.

Regarding `O=C(O)COc1cc(Cl)c(Cl)cc1Cl`, the “growth AUC” value was 0.954.

On to `Cc1cc(Cl)ccc1N=CN(C)C`, for which the “growth AUC” value was 0.995.

Turning to `CNC(=O)Oc1cc(C)cc(C(C)C)c1`, the “growth AUC” value was 0.982.

For the compound `CCOc1cc(Oc2ccc(C(F)(F)F)cc2Cl)ccc1[N+](=O)[O-]`, the “growth AUC” value was 1.01.

As to `O=[N+]([O-])c1c(Cl)c(Cl)c(Cl)c(Cl)c1Cl`, the “growth AUC” value is 0.816.

Consider `CC(Cc1ccc(C(C)(C)C)cc1)CN1CCCCC1` (stereo not drawn), for which the “growth AUC” value was 0.951.

As to `CNC(=O)c1cc(C#N)cc(C)c1NC(=O)c1cc(Br)nn1-c1ncccc1Cl`, the “growth AUC” value was 0.977.

For the compound `O=P(Oc1ccccc1)(Oc1ccccc1)Oc1ccccc1`, the “growth AUC” value was 0.958.

For `CC(=NC#N)N(C)Cc1ccc(Cl)nc1`, the “growth AUC” value is 1.02 and 0.96.

For `CO/N=C(/C1=NOCCO1)c1ccccc1Oc1ncnc(Oc2ccccc2Cl)c1F`, the “growth AUC” value was 0.957.

Take `Cc1ccn2nc(S(=O)(=O)Nc3c(F)cccc3F)nc2n1`: the “growth AUC” value is 0.986.

`N#Cc1c(Cl)c(Cl)c(Cl)c(C#N)c1Cl`: the “growth AUC” value is 0.563 (active).

With `C=CCC1=C(C)C(OC(=O)[C@@H]2[C@@H](C=C(C)C)C2(C)C)CC1=O` (stereo partly drawn), the “growth AUC” value is 1.02.

In the case of `O=C(O)CNCP(=O)(O)O`, the “growth AUC” value was 0.999.

(Values after the supplement of paper PMC12669032.)
